# Unmarked numbers belong to inactive results. Entries that show only a call come without a potency. For some of these results: Potency and affinity values are given separately. The source made the active and inactive calls. Unless noted, the rule behind the calls is not given here.
# Columns and labels:
# [1] = antimalarial activity against Dd2 strain (AID 2302;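 active = growth inhibition above 50% at the single 2 µM test dose, taken to imply half-maximal potency below 2 µM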); details: P. falciparum Dd2 in RBCs, LDH growth readout, 72 h; at 2 µM; active compounds read high
# [2] = human hepatoma cell viability loss – ATP luminescence, cytotoxicity control for P. falciparum antimalarial project, primary screen (AID 2303;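 active = inhibition above 50%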); details: HepG2 viability, 24-48 h, at 10 µM, active compounds read high
# [3] = target: L-lactate dehydrogenase (Plasmodium falciparum (isolate CDC / Honduras)) (UniProt Q27743); assay: PfLDH activity inhibition – cell lysate, 3D7 strain, counter-screen for P. falciparum growth inhibition project (AID 2304); details: P. falciparum 3D7 crude extract, LDH APAD/NBT absorbance; at 2 µM; active compounds read high
# Sequence of L-lactate dehydrogenase (Plasmodium falciparum (isolate CDC / Honduras)) (Q27743 whole entry, looked up): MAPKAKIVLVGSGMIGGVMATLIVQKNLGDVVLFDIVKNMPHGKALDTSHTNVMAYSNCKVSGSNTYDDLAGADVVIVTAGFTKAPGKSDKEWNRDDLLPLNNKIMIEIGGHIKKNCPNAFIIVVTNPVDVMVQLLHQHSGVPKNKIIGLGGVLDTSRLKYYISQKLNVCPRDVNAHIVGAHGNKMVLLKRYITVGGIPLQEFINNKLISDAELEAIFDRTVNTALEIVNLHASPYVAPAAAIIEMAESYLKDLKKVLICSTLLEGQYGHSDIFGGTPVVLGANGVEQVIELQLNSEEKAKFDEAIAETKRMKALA
# [4] = inhibition of 3D7 malaria parasite growth – strain 3D7 (AID 2306); details: P. falciparum 3D7 erythrocytic growth, LDH absorbance, 72 h; at 2 µM; active compounds read high
# [5] = target: Calcium-dependent protein kinase 1 (Plasmodium falciparum (isolate 3D7)) (UniProt P62344); assay: PfCDPK1 kinase inhibitors, biochemical, TCAMS library (AID 1159585; cut-off not given, nearly all actives have IC50 up to about 0.98 µM;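 note: inhibitors leave more ATP so luminescence rises with inhibition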); details: recombinant PfCDPK1, Kinase-Glo ATP depletion luminescence
# Sequence of Calcium-dependent protein kinase 1 (Plasmodium falciparum (isolate 3D7)) (P62344 whole entry, looked up): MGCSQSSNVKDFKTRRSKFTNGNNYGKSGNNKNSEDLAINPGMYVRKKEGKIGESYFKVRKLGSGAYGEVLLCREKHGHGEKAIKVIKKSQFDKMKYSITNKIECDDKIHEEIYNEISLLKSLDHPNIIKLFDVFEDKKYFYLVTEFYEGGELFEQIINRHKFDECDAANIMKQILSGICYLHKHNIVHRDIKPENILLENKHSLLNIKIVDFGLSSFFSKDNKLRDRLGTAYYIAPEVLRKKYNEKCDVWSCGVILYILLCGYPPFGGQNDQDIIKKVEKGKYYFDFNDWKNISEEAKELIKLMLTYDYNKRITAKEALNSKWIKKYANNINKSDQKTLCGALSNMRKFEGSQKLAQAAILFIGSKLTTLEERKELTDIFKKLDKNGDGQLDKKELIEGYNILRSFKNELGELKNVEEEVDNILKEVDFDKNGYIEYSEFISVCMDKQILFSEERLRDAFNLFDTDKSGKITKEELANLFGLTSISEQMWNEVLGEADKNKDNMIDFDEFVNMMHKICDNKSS
# [6] = target: Plasmodium falciparum protein kinase 6 (PK6, PF3D7_1337100) (UniProt Q8IDW1); assay: PfPK6 kinase inhibitors, biochemical, TCAMS library (AID 1159586); details: recombinant PfPK6, Kinase-Glo ATP depletion luminescence
# Sequence of Plasmodium falciparum protein kinase 6 (PK6, PF3D7_1337100) (Q8IDW1 1-305): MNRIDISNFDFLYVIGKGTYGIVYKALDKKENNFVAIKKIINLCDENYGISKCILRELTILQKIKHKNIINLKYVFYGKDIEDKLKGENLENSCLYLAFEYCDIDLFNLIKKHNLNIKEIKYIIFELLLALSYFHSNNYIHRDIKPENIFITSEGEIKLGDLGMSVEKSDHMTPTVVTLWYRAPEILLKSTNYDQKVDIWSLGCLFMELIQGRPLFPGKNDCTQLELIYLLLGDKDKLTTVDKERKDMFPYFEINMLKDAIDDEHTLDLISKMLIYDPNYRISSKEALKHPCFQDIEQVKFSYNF
# [7] = target: Protein kinase 7 (PK7), Plasmodium falciparum 3D7 (PF3D7_0213400) (UniProt Q7YTF7); assay: inhibition of Plasmodium PK7 catalytic activity – biochemical, TCAMS antimalarial set, Kinase-Glo luminescence (AID 1159587); details: recombinant PfPK7, Kinase-Glo ATP depletion luminescence
# Sequence of Protein kinase 7 (PK7), Plasmodium falciparum 3D7 (PF3D7_0213400) (Q7YTF7 1-343): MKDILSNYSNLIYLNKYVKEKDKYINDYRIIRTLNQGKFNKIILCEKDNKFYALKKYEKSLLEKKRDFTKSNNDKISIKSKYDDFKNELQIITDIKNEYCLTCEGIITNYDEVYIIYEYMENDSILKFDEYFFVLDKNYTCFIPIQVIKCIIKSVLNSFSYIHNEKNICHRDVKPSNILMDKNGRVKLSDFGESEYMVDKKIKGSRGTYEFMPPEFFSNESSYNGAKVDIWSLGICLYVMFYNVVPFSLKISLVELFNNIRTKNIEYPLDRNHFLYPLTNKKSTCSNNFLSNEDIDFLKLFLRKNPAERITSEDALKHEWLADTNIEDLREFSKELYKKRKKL
# [8] = target: Calcium-dependent protein kinase 4 (Plasmodium falciparum (isolate 3D7)) (UniProt Q8IBS5); assay: PfCDPK4 kinase inhibitors, biochemical, TCAMS library (AID 1159588; cut-off not given, nearly all actives have IC50 up to about 0.91 µM); details: recombinant PfCDPK4, Kinase-Glo ATP depletion luminescence
# Sequence of Calcium-dependent protein kinase 4 (Plasmodium falciparum (isolate 3D7)) (Q8IBS5 whole entry, looked up): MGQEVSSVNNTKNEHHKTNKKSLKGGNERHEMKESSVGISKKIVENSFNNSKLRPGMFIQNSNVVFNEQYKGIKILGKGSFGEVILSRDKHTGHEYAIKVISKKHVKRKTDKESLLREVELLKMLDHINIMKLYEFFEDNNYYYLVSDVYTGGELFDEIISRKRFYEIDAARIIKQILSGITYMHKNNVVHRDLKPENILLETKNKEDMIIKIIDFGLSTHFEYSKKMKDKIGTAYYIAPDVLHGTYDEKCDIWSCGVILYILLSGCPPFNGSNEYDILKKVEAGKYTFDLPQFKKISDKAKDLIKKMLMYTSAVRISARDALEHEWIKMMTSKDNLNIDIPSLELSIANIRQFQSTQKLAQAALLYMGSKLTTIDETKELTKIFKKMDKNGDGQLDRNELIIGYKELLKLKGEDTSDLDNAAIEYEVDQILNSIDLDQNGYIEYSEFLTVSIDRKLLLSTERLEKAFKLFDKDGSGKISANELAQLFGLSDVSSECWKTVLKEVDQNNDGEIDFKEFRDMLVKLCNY
SMILES,growth inhibition [1],inhibition [2],inhibition [3] [%],growth inhibition [4],outcome [5],outcome [6],outcome [7],outcome [8]
CC(C)(C(=O)Nc1ccc(C2CCC(NCC3CC3)CC2)c(Cl)c1)c1cccc(OC(F)F)c1 (stereo not drawn),23%,34%,-4,99% (active),inactive,inactive,inactive,inactive
CCN(CC)C(=NCCCCCCCCN=C(/N=C(/N)Nc1ccc(Cl)cc1)N(CC)CC)/N=C(/N)Nc1ccc(Cl)cc1,94% (active),10%,-3,99% (active),inactive,inactive,inactive,inactive
O=C(NC1CCCCC1)N(Cc1ccc(-c2cccc(CNC3CCCC3)c2)cc1)C1CCN(Cc2ccccc2)CC1,59% (active),52% (active),3,95% (active),inactive,inactive,inactive,inactive
Nc1cccc(CNCc2cccc(-c3cccc(-c4nc5ccc(F)cc5[nH]4)c3)c2)c1,82% (active),5%,-4,102% (active),inactive,inactive,inactive,inactive
Cc1nc(-c2ccc(C#N)cc2)sc1C(=O)NCCCCN1CCC(c2ccc3c(c2OCCO)CCCC3)CC1,10%,14%,6,99% (active),inactive,inactive,inactive,inactive
COC(=O)[C@@H](NC(=O)[C@H](CC(C)C)Nc1ccc(C#N)c2ccccc12)c1ccc(O)cc1,87% (active),4%,0,98% (active),inactive,inactive,inactive,inactive
CC(C)(C)c1cc(NC(=O)c2ccc(Cl)c([N+](=O)[O-])c2)cc(C(C)(C)C)c1,7%,-4%,4,93% (active),inactive,inactive,inactive,inactive
Cc1cc(C(F)(F)F)nn1-c1ccc(NC(=O)c2ccco2)cc1,93% (active),14%,-3,94% (active),inactive,inactive,inactive,inactive
CC1(CCCCN2CCC(Cc3ccccc3)CC2)C(=O)Nc2ccccc21 (stereo not drawn),28%,66% (active),-8,100% (active),inactive,inactive,inactive,inactive
O=C(Nc1ccc(Cl)cc1)NC1CCN(CCCCCNC(=O)[C@@H]2C[C@H]2c2ccc(Cl)c(Cl)c2)CC1,18%,51% (active),4,102% (active),inactive,inactive,inactive,inactive
CCCc1cc(Cc2cnc(N)nc2N)cc(CCC)c1OCCCCC(=O)OCC,-3%,1%,4,93% (active),inactive,inactive,inactive,inactive
c1ccc2c(c1)ncc1c3ccccc3[nH]c21,36%,-1%,-6,95% (active),inactive,inactive,inactive,inactive
COc1ccc2ccc(F)c(CCN3CCC(NCc4cc5c(cn4)OCCO5)CC3)c2n1,36%,15%,3,96% (active),inactive,inactive,inactive,inactive
CCOc1cc(C(=O)NC2CCN(Cc3ccccc3)CC2)ccc1-c1nc2ccc(Cl)cc2[nH]1,84% (active),10%,-6,101% (active),inactive,inactive,inactive,inactive
O=C(C=Cc1ccc(Br)cc1)N1CCC(CCN2CCC(c3c[nH]c4ccccc34)CC2)CC1,24%,47%,2,98% (active),inactive,inactive,inactive,inactive
c1ccc(CN2CCCN(c3ccc4c(c3)CCN(Cc3ccc(-c5ncc[nH]5)cc3)CC4)CC2)cc1,73% (active),6%,2,100% (active),inactive,inactive,inactive,inactive
C#CCCC(=O)Nc1cccc(-c2cccc(-c3nc4c(C)cccc4[nH]3)c2)c1,29%,30%,-3,97% (active),inactive,inactive,inactive,inactive
Nc1cccc(CNCc2cccc(-c3csc(-c4nc5ccccc5[nH]4)c3)c2)c1,63% (active),13%,4,102% (active),inactive,inactive,inactive,inactive
C(=N\Nc1nccc2sc(-c3cccnc3)cc12)/c1ccncc1,94% (active),65% (active),7,101% (active),inactive,inactive,inactive,inactive
COc1cccc(Nc2nnc(SCC(=O)NNC(=O)c3ccccn3)s2)c1,95% (active),52% (active),-1,99% (active),inactive,inactive,inactive,inactive
Cc1cc(NC(=O)NCCN2CCC(NS(=O)(=O)c3ccccc3F)CC2)c2ccccc2n1,44%,0%,-4,81% (active),inactive,inactive,inactive,inactive

SMILES,growth inhibition [1],inhibition [2],inhibition [3] [%],growth inhibition [4],outcome [5],outcome [6],outcome [7],outcome [8]
O=C(Nc1ccccc1)c1nn(CCCN2CCC(N3CCCC3)CC2)cc1-c1ccc(Cl)c(Cl)c1,98% (active),31%,-2,103% (active),inactive,inactive,inactive,inactive
CCCc1cc(Cc2cnc(N)nc2N)cc(CCC)c1OCCCCC(=O)O,23%,18%,-2,95% (active),inactive,inactive,inactive,inactive
COc1ccc(-c2ccc(NC(=O)c3cccc(Cl)c3)cc2)cc1CN(C)CCO,52% (active),39%,-4,89% (active),inactive,inactive,inactive,inactive
COc1cccc(Nc2nccc(NCC(O)c3ccc(C(F)(F)F)cc3)n2)c1 (stereo not drawn),28%,14%,-4,99% (active),inactive,inactive,inactive,inactive
Cc1cc(NCC2CCN(CC3CCCCC3)C2)nc(Nc2ccc(Cl)cc2)n1 (stereo not drawn),74% (active),2%,-3,101% (active),inactive,inactive,inactive,inactive
Cc1c(CNCCCNc2cc(=O)c3ccccc3[nH]2)sc(/C=N/O)c1Br,-2%,0%,6,82% (active),inactive,inactive,inactive,inactive
COc1ccc(-c2csc(NC(=O)CCC(=O)O)n2)cc1OC,-2%,63% (active),5,94% (active),inactive,inactive,inactive,inactive
CCN(CCCN1CCCCC1)c1cc(C)nc(Nc2ccc(F)c(C(F)(F)F)c2)n1,93% (active),32%,0,100% (active),inactive,inactive,inactive,inactive
NC(=O)C1CCN(Cc2cccc(-c3cccc(-c4nc5ccc(C(F)(F)F)cc5[nH]4)c3)c2)CC1,100% (active),16%,3,100% (active),inactive,inactive,inactive,inactive
O=C(Nc1ccc(-c2cccc(-c3nc4ccc(F)cc4[nH]3)c2)cc1)Nc1ccsc1,51% (active),34%,5,101% (active),inactive,inactive,inactive,inactive
CN1CCN(c2ccnc3ccc(NC(=O)Cc4ccc(-c5ccncc5)c5ccccc45)cc23)CC1,101% (active),32%,3,103% (active),inactive,inactive,inactive,inactive
CCCCCCCc1c(C)[nH]c2c(OC)cccc2c1=O,85% (active),-5%,5,89% (active),inactive,inactive,inactive,inactive
Cc1ccc(Nc2nccc(NCC(O)c3cccc(C)c3)n2)cc1 (stereo not drawn),23%,22%,0,90% (active),inactive,inactive,inactive,inactive
O=C(NCCCCCN1CCC(c2c[nH]c3ccccc23)CC1)Nc1cccc(I)c1,11%,70% (active),-8,99% (active),inactive,inactive,inactive,inactive
O=C(Nc1ccc(C(=O)N(Cc2ccc3c(c2)OCO3)C2CCCC2)cc1)c1cccs1,95% (active),14%,4,97% (active),inactive,inactive,inactive,inactive
COc1ccccc1C1CCN(C2CCC(NC(=O)/C=C/c3cccc(Cl)c3F)CC2)CC1 (stereo not drawn),19%,50% (active),-4,96% (active),inactive,inactive,inactive,inactive
CCCCCCN1CCC(NCc2ccc(C(F)(F)F)cc2)CC1,47%,11%,-2,100% (active),inactive,inactive,inactive,inactive
CN(C)c1ccc(-c2csc(C(=O)NCC3CCN(Cc4ccc(C(C)(C)C)cc4)C3)c2)cc1 (stereo not drawn),64% (active),29%,0,97% (active),inactive,inactive,inactive,inactive
CC1CC(NCCCNc2cc(=O)c3ccccc3[nH]2)c2c1cc(Cl)c(Cl)c2Cl (stereo not drawn),70% (active),1%,3,98% (active),inactive,inactive,inactive,inactive
CC(CCCC(=O)Nc1ccc(CC(C)NCCc2cccc(Cl)c2)cc1)NCCc1cccc(Cl)c1 (stereo not drawn),14%,98% (active),-3,101% (active),inactive,inactive,inactive,inactive
